# Source: PubChem BioAssay
# TRPV1 PAM: potentiators of human vanilloid receptor 1 (TRPV1). hit rate 0.02% among 320,000. TRPV1-expressing cells, Fluo-8 calcium influx, capsaicin EC20 potentiation. potentiation, % at 8.33 µM. Q8NER1; in the data active means potentiation above about 80%; inconclusive means between about 30% and that limit
#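 Fluo-8 calcium influx in TRPV1-expressing cells, kinetic read (ex 480/em 520 nm). Compound added and read 3 min for agonist activity, followed by capsaicin at EC20 final and 2 min further read for enhancement.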
# TRPV1 ag: agonists of human vanilloid receptor 1 (TRPV1) | hit rate 0.19% among 320,000 | TRPV1-expressing cells, Fluo-8 calcium influx, agonist mode | activation, % at 8.33 µM | AID 540275 | Q8NER1; in the data active means activation above about 80%; inconclusive means between about 30% and that limit
#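 Cells expressing TRPV1 were dye-loaded with Fluo-8 and read kinetically: 10 s baseline, 3 min after compound (agonist portion), then 2 min after EC20 capsaicin (allosteric enhancer portion). Calcium-bound dye fluorescence at 480/520 nm.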
# KCNH2 3.1 block: blocks the human KCNH2 3.1 channel isoform; U2OS KCNH2 3.1, thallium flux FluxOr; hits give low values; activity change, % (tested at about 1.8 µM); hit rate 0.95% among 340,000; AID 720553;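 active means maximum activity change below -70%; inconclusive means maximum activity change from -70% to -50%; inactive means maximum activity change above -50%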;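 further: thallium influx rate constant from kinetic fluorescence after stimulation buffer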
#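 Steps: virus added to U2OS suspension (4 h, RT, dark); medium with 10% FBS added, cells plated, 37 C overnight; FluxOr/Red40 loading buffer 45 min RT; stimulation buffer, 2 min kinetic read; rate constant normalized.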
# hERG WT inh: inhibitors of human wildtype KCNH2 potassium channel; U2OS, BacMam KCNH2, thallium flux FluxOr; hits give low values; activity change, % at 1.84 µM; hit rate 0.37% among 340,000; AID 720551;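 active means maximum activity change below -70%; inconclusive means maximum activity change between -70% and -50%; inactive means maximum activity change above -50%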
#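 U2OS cells were transduced with wild-type KCNH2 virus (2.03 x 10^8 / mL) for 4 h at room temperature, then cultured overnight at 37 C. Thallium flux was read with FluxOr dye. Rate constants were normalized to DMSO controls.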
# A number is an active result; . = inactive; ? = inconclusive; / = not tested or not shown. The list is not random: actives were taken first. Their share in the collection is about 1.3%.
SMILES,TRPV1 PAM,TRPV1 ag,KCNH2 3.1 block,hERG WT inh
CC(=O)c1ccc(N2CCN(c3ccc(C(F)(F)F)cn3)CC2)cc1,.,.,-200,-139
Cc1ccc(NC(=O)CN(C)Cc2nc3ccccc3c(=O)[nH]2)c(Br)c1,.,.,.,.
Cc1ccc(NC(=O)c2cc(C(C)(C)C)nn2Cc2ccccc2)cc1,.,?,.,.
Cc1cccc(NC(=O)C(C)OC(=O)CNC(=O)C2CCCCC2)c1 (stereo unspecified),/,/,.,-143.6
Cc1ccc(/C=N/NC(=O)CN2CCN(S(=O)(=O)c3ccc(Br)cc3)CC2)s1,.,.,.,.
O=C(CN1CCN(S(=O)(=O)N2CCCCCC2)CC1)Nc1ccc(Br)cc1,.,.,?,-101
COc1cc(NC(=O)Nc2cccc(C(C)=O)c2)cc(OC)c1OC,.,82,.,.
Cc1ccc(S(=O)(=O)N(C)Cc2ccc(C(=O)N/N=C/c3ccc(OC(F)F)cc3)cc2)cc1,.,.,-109,?
CCc1nc2sc3c(c2c(=O)n1CCO)CCC3,.,.,.,.
O=C(NC1CCCC1)C(c1ccsc1)N(C(=O)Cc1cccs1)c1ccc(F)cc1 (stereo unspecified),.,.,-75.9,.
CC(O)CN1CCN(C(=O)CN2C(=O)NC(c3ccccc3)(c3ccccc3)C2=O)CC1 (stereo unspecified),.,.,.,.
O=C(CSc1nncn1-c1ccccc1F)NC1CCCCC1,.,.,-118.0,.
COc1ccc(NC(=O)c2sc3nc4c(cc3c2N)CN(Cc2ccccc2)CC4)c(OC)c1,.,.,/,/
COc1ccc(NC(=O)Nc2cc(C)ccc2OC)cc1,?,.,.,.
COc1ccc(C)cc1NC(=O)Nc1ccccc1,.,.,-135,-137
Cc1cc(=O)oc2c3c(cc(OCC(=O)NCc4ccncc4)c12)OC(C)(C)CC3,.,?,.,.
O=C1c2cccc3c(N4CCCCC4)ccc(c23)C(=O)N1c1ccccn1,.,?,.,.
COc1cccc(CNCCc2c[nH]c3ccccc23)c1OCc1ccccc1,.,.,.,.
NC(=O)c1ccsc1NC(=O)C1CCCN1S(=O)(=O)c1ccc(Cl)cc1 (stereo unspecified),.,.,.,.
OC(CN1C2=NCCN2c2ccccc21)c1ccccc1 (stereo unspecified),.,.,.,.
COc1ccc(/C=N/Nc2nc(NCc3ccco3)nc(Nc3ccc(OC)cc3)n2)cc1,.,?,-92.8,.
Nc1ccc(-c2nc3ccccc3[nH]2)cc1,.,.,.,.
Nc1ccccc1-c1nnc(-c2ccccc2N)n1N,.,.,-113.6,.
CCC(C(=O)N(C(C)C)C(C)C)c1ccccc1 (stereo unspecified),.,.,-146,.
CCOc1ccccc1CN1CCN(Cc2c[nH]c3ccccc23)CC1CCO (stereo unspecified),.,.,.,.
SMILES,TRPV1 PAM,TRPV1 ag,KCNH2 3.1 block,hERG WT inh
S=c1[nH]nc(-c2ccc(Cl)cc2)n1Cc1ccccc1,.,.,.,-306.3
COc1cc2ncnc(NCCCN3CCOCC3)c2cc1OC,?,.,-79.0,.
Oc1ccccc1C1C=C(c2ccc3c(c2)OCO3)NC(c2ccc(F)c(Br)c2)N1 (stereo unspecified),.,.,/,/
CN(C)c1ncnc2c1C(c1ccccc1)C(C)(C)O2 (stereo unspecified),/,/,/,.
CCc1ccc(NC(=O)c2ccc3ncsc3c2)cc1,.,86,/,/
Cc1ccccc1C(=O)Nc1ccnn1C1CCN(C(C)Cc2ccccc2F)CC1 (stereo unspecified),.,.,-76,.
COc1ccc(C(=O)Nc2ccc3ncccc3c2)cc1,.,91,.,.
CC(C)(C)c1ccc(/C=C/C(=O)Nc2ccncc2)cc1,.,96.2,?,.
CN(C)Cc1c(C(=O)N/N=C/CCc2ccccc2)nnn1-c1nonc1N,.,.,.,.
Nc1ccc2ncccc2c1,.,.,-117.8,.
OCC1(CCc2ccccc2)CCN(Cc2cc(Cl)ccc2O)CC1,.,.,.,.
O=[N+]([O-])c1cc(C(F)(F)F)ccc1NC1CCN(Cc2ccccc2)CC1,.,.,-86,.
O=C(c1ccc(Br)cc1)N1CCC2(CC1)NCCc1[nH]cnc12,.,.,-87.3,?
Cc1ccc(S(=O)(=O)N2CCN(CC(=O)N/N=C/C=C/c3ccccc3)CC2)cc1,.,.,-75,.
CCN1C(=O)[C@H]2[C@@H](c3ccc(-c4ccccc4)cc3)N[C@@](CC(C)C)(C(=O)OC)[C@H]2C1=O,.,.,.,.
CN(C)S(=O)(=O)Nc1cccc(-c2cn3c(n2)SCC3)c1,.,.,-106.3,.
O=C(NC1CCCCC1)c1cc(-c2ccc(F)cc2)on1,?,.,.,.
Cc1ccc(Nc2nc(-c3cccnc3)nc3ccccc23)cc1,.,95,.,.
COc1ccc(N2CCN(C(=O)c3cc(S(=O)(=O)N4CCCCCC4)ccc3OC)CC2)cc1,.,.,.,.
O=C(Cc1ccccc1)Nc1nc(-c2cccs2)cs1,.,94,.,.
CN(CC(=O)Nc1ccccc1Cl)C(=O)Cn1cnc2ccccc2c1=O,.,.,.,.
S=C(NCCc1ccccc1)N1CCN(C(=S)NCCc2ccccc2)CC1,.,.,.,.
Cc1ccc(S(=O)(=O)N2CCN(CC(=O)N/N=C\c3ccc(O)c(O)c3)CC2)cc1,.,.,.,.
CCCc1ncc(C(O)c2ccccc2OC)n1C (stereo unspecified),.,.,.,-201
CCN(C(=O)COC(=O)c1nc(Cl)ccc1Cl)C1CCS(=O)(=O)C1 (stereo unspecified),.,.,.,.
SMILES,TRPV1 PAM,TRPV1 ag,KCNH2 3.1 block,hERG WT inh
Cc1cc(C(=O)N/N=C/c2cccc([N+](=O)[O-])c2)c(C)n1-c1ccccc1,.,89.3,/,.
COc1ccc(CCNc2ccc(C(CC(N)=O)NC(=O)c3cc(OC)ccc3OC)cc2[N+](=O)[O-])cc1 (stereo unspecified),.,.,.,.
CCCCc1nc(N2CCN(C(=O)c3ccco3)CC2)c(C#N)c2c1CCCC2,.,86.4,.,.
O=C(CSc1nc2c(c(=O)[nH]1)CCC2)Nc1cccc(F)c1,.,.,.,.
Cc1ccc(CN2CCN(Cc3cccn3-c3ccccn3)CC2CCO)cc1 (stereo unspecified),.,.,-72,-76
CCC(=O)N1CCN(c2nc(-c3ccccc3)c3c(c2C#N)CCCC3)CC1,.,101.8,.,.
CC(C)(C)c1ccc(C(=O)Nc2ccc(Cl)cc2)cc1,.,80,.,.
CC1(O)CC2CC1C(C(=O)O)C2C(=O)O (stereo unspecified),/,/,.,.
CCOc1ccc(/C=N/Nc2nc(C)cs2)c(O)c1,.,.,.,.
O=C(N1CCOCC1)N1CCN(c2ccccc2F)CC1,.,83,.,.
Cc1cc(-c2ccccc2)nc(=O)[nH]1,.,.,-192,-167
